Statin myotox sup – suppressors of statin myotoxicity in C2C12 myotubes, primary screen, cell-based, single point, plate reader; C2C12 myotubes + simvastatin, ATP luminescence, 48 h; scaled: DMSO 0, geranylgeraniol control 100; rescue of ATP level, % at 7.49 µM; 330,000 compounds, 0.78% hits; AID 602340, 2012;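 active means mean ATP rescue above about 67%, or every replicate alone reaching that limit, limit read from the data, passing the limit was not always enough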;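 further: myotubes were challenged with 10 µM simvastatin during compound exposure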
ARNT TACC3 PPI – disruptors of ARNT/TACC3 protein interaction, primary screen, biochemical, AlphaScreen, single concentration | Transforming acidic coiled-coil-containing protein 3 (Homo sapiens), Q9Y6A5 | AlphaScreen His-ARNT PAS-B/GST-TACC3 binding, luminescence; TACC3 fragment carries E629A point mutation | inhibition, % at 9.99 µM | 390,000 compounds, 0.66% hits | AID 623870, 2012;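 active means mean inhibition of replicates at least 50% and at least half of replicates each reaching 50%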;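 further: 0% = complete ARNT plus TACC3 wells and 100% = ARNT alone without TACC3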
PglD inh – C. jejuni PglD acetyltransferase inhibitors, primary screen, biochemical, DTNB colorimetric, single point; UDP-N-acetylbacillosamine N-acetyltransferase PglD (Campylobacter jejuni); purified PglD enzyme, DTNB colorimetric CoA detection; inhibition, % at 12.5 µM; 360,000 compounds, 0.098% hits; in the data active means inhibition above about 16%, passing the limit was not always enough
F508del corr – F508del CFTR correction, initial screen, CFBE line, single point; CFBE cells, YFP halide quenching; stimulated with forskolin plus potentiator P3; % fluorescence drop versus neutral controls; activity (quench increase), % at 7.58 µM; 350,000 compounds, 0.36% hits; AID 720511, 2013;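 active means mean added fluorescence quench of at least 8% versus neutral control, with both replicates also reaching 8%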;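 further: cells transiently co-express mutant CFTR-F508del with the halide-sensitive YFP; corrector assay measuring rescue of mutant channel to the surface after 24 h compound exposure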
An asterisk follows results filed as active; . = no result shown; ! = repeats disagree. Most compounds without a hit are left out; they make up all but 1.4% or so of the library.

SMILES	Statin myotox sup	ARNT TACC3 PPI	PglD inh	F508del corr
COc1ccc(/C=C2\C(=O)NC(=O)c3ccccc32)cc1OC	.	-9.4	.	-1.7
CNC(=O)C[C@H]1CC[C@H]2[C@H](COc3ccc(NC(=O)c4ccccc4Cl)cc3C(=O)N2C)O1	0.1	0.9	-2.2	1.1
Cc1cccc(-c2ccc([C@@H]3[C@@H](CO)N4CCCCN(C(=O)c5ccc6c(c5)OCO6)C[C@H]34)cc2)c1	3.1	4.3	4.2	-1.7
COc1ccc2c(c1)/C(=C/c1cc(OC)c(OC)c(OC)c1)C(=O)N2	.	-8.3	.	12.7*
CCOC(=O)c1oc2ccc(S(=O)(=O)n3nc(-c4ccc(OC)cc4)cc3N)cc2c1C	28.1	-0.7	7.7	0.7
CC(=O)C[C@@H](O)CC(=O)[C@@H]1OC(=O)CCCCCCCCc2ccccc21	124.6*	.	-3.5	1.3
O=C(c1ccccc1F)N1C[C@@H]2[C@H](c3ccccc31)[C@@H](CO)N2C(=O)c1cccnc1	-2.5	3.1	1.8	1.8
C[C@@H]1CN([C@@H](C)CO)S(=O)(=O)c2ccc(-c3ccncc3)cc2O[C@H]1CN(C)Cc1cccnc1	-78.9	-0.3	-0.6	0.6
O=C(N/N=C/c1ccccc1O)c1ccncc1	-8.8	66.4*	-6.2	-0.7
O=C(Nc1ccc2c(c1)OCO2)c1ccc2nc[nH]c2c1	85.7*	9.1	-0.2	.
Fc1ccc(NC(=S)Nc2cccc3cnccc23)cc1	.	30.3	.	-3.3
CSc1ccc(CCNS(=O)(=O)c2csc(C(N)=O)c2)cc1	90.5*	-7.1	-2.2	-0.3
C[C@@H]1CCCCO[C@H](CN(C)Cc2ccc(C(F)(F)F)cc2)[C@@H](C)CN([C@@H](C)CO)C(=O)c2cc(NS(=O)(=O)c3cn(C)cn3)ccc2O1	.	3.0	2.7	1.2
C[n+]1cccc(CNC(=O)/C=N/O)c1	112.2*	3.0	.	.
Cc1cc(/C=N/NC(N)=S)c(O)c(/C=N/NC(N)=S)c1	-13.1	66.4*	2.3	14.0*
Cc1ccc(C=Nc2cccnc2N)cc1	.	6.0	.	.
C=CCOC(=O)C1=C(C)NC(=S)NC1/C=C/c1ccccc1 (configuration not stated)	4.1	20.9	3.1	.
O=C(N/N=C/c1ccccc1)c1cc[n+]([O-])cc1	-0.2	4.9	.	0.2
COc1cc(OC)c(OC)cc1/C=N/NC(=O)C[n+]1ccccc1	.	0.5	.	.
O=C(c1cccc(-c2nnc(-c3ccccc3)o2)c1)N1CCCCC1	120.8*	-0.5	.	.
COc1cc(C=NO)nc(-c2ccccn2)c1	.	59.2*	.	2.8
C[C@H](CO)N1C[C@H](C)[C@H](CN(C)Cc2ccc(C(F)(F)F)cc2)OCCCC[C@H](C)Oc2ccc(NC(=O)c3ccccc3)cc2C1=O	.	.	10.9	0.6
COc1cc(NC(=O)COC(=O)CSc2ccccc2F)c(C)cc1[N+](=O)[O-]	.	-8.6	.	-4.9
CCCCCCC/C=N/Nc1nnc(Cc2ccccc2)c(=O)[nH]1	6.5	-1.5	-3.0	-2.0
CC(=O)Nc1ccc(C(=O)Nc2nc(-c3ccccn3)cs2)cc1	.	.	.	1.9
SMILES	Statin myotox sup	ARNT TACC3 PPI	PglD inh	F508del corr
CCOC(=O)c1cnc2ccc(OCC)cc2c1N1CCN(c2ccccc2)CC1	80.7*	1.2	-3.0	.
CCC(CC)c1nnc(NC(=O)[C@@H](NC(=O)c2cccc(C)c2)C(C)C)s1	.	-5.4	.	.
O=C1CN(C(=O)COC(=O)CCSc2ccccc2Cl)c2ccccc2N1	106.1*	8.1	2.1	.
C[C@H]1CN([C@@H](C)CO)C(=O)c2cccc(NS(=O)(=O)c3cn(C)cn3)c2O[C@H]1CN(C)S(=O)(=O)c1cccs1	-5.4	.	-1.8	1.4
COc1nc(N)nc(NC(=O)c2cccs2)c1N=O	61.0	8.9	5.7	11.2*
CCCCSc1nc(C)cc(SCC(=O)N/N=C/c2cccc(OC)c2O)n1	126.3*	-7.0	-7.5	.
COC(=O)c1cc(OC)c(OC)cc1NC(=O)Nc1cccc(C(C)=O)c1	114.1*	.	-5.3	0.5
CC(C)CNC(=S)NNC(=O)CC(C)O (configuration not stated)	.	-1.6	.	-0.9
C[C@@H]1CN([C@@H](C)CO)C(=O)c2cc(-c3ccccc3)cnc2O[C@H]1CN(C)Cc1ccc(C(=O)O)cc1	-24.1	2.6	1.8	-0.2
CCCCCNC(=O)C1CC=CCC1C(=O)O (configuration not stated)	124.8*	-5.2	-1.3	.
CCCC1CC(CCc2ccccc2)OS(=O)(=O)N1 (configuration not stated)	94.7*	.	-8.6	-7.7
Cc1[nH][nH]c(=O)c1C(c1ccc(-c2cccc(C(=O)O)c2)o1)c1c(C)[nH][nH]c1=O	.	9.8	.	0.2
CC(=O)c1cccc(NC(=O)Nc2cccnc2)c1	81.0*	-26.0	-2.0	.
O=C(N/N=C/c1cccc2ccccc12)c1ccncc1	8.2	5.1	-0.9	-3.4
OCc1ccnc2c(O)cccc12	-19.5	66.0*	0.5	.
CC(=O)C[C@H](O)CC(=O)[C@H]1OC(=O)CCCCC/C=C/Cc2ccccc21	8.9	-3.2	2.8	-2.7
CCOc1ccc(CCNC(=O)C2CCCN(c3ncnc4c3nc3n4CCCCC3)C2)cc1 (configuration not stated)	75.9*	3.6	4.4	-1.4
Cc1ccc2nc(NNC(=O)c3ccc(S(=O)(=O)N4CCc5ccccc5C4)cc3)sc2c1	39.9	8.0	2.9	8.3*
CCCC#Cc1ccc2c(c1)O[C@@H](CN(C)C(=O)NC(C)C)[C@@H](C)CN([C@H](C)CO)S2(=O)=O	15.3	17.7	1.0	-1.1
C[C@@H]1CN([C@@H](C)CO)C(=O)c2cc(NC(=O)CCCCCC(=O)Nc3ccccc3N)ccc2O[C@@H]1CN(C)Cc1ccncc1	.	.	.	-2.7
CCOC(=O)c1oc2ccc(S(=O)(=O)n3nc(-c4ccccc4)cc3N)cc2c1C	-3.0	0.1	-3.7	8.2*
CC(C)N1C(=O)CCC1C(=O)N1CCCc2ccccc21 (configuration not stated)	-6.1	13.3*	25.0*	.
Cc1cccc2sc(NNC(=O)c3ccc(S(=O)(=O)N4CC(C)CC(C)C4)cc3)nc12 (configuration not stated)	63.7	48.6*	2.4	3.5
